Compound activity from PubChem BioAssay.
Shown are actives, neighbours in structure and some others; about 2.5% of the full set was active somewhere.
FLuc inh – firefly luciferase inhibition. purified firefly luciferase, luminescence, 8 min. Potency, µM (top dose mostly 57.1 µM), for the others: top-dose activity change, negative = inhibition, usual class: inhibitors. actives 2.2% (n = 72,000). AID 411; active = well fitted inhibition curve with a large enough effect; inconclusive = small, poorly fitted or top-dose-only effect; also: nearly all actives have a fitted effect of over 40% in size
Target sequence (P08659 whole entry, looked up): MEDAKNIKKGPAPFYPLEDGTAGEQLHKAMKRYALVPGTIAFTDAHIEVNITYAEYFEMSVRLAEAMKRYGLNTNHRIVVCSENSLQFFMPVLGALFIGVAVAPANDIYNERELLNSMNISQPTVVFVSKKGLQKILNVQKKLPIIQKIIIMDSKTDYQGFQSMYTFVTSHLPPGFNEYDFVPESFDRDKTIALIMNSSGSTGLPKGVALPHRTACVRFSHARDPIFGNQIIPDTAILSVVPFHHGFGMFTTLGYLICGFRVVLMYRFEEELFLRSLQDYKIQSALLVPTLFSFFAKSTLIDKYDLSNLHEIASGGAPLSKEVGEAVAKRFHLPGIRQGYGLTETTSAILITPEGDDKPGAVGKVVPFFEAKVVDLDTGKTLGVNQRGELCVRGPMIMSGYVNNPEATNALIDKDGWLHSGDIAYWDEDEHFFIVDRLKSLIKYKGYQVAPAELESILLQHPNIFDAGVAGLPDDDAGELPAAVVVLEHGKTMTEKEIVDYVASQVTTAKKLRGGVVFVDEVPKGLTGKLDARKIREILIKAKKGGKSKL
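qHTS concentration-response profiling: light output of P. pyralis luciferase with luciferin and 10 uM ATP, imidazole buffer pH 7.2. Read by luminescence after 8-min room-temperature incubation.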
PK Bst – pyruvate kinase (B. stearothermophilus) modulation; actives 1.2% (n = 51,000); purified pyruvate kinase, luminescence ATP production; ribose 5-phosphate activator present at AC10; Potency, µM; in the data active = potency below about 11 µM; inconclusive = mostly about 12 µM to 25 µM;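 the screen sought inhibitors and activators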;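 also: scaled between full activation by ribose 5 phosphate and full inhibition by luteolin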
The depositor's hits bear a star; i = inactive; ? = inconclusive; nt = no result shown; [ ] = dose if it differs, or a comment. Unless noted, % is scaled to controls: 0 for no effect and ±100 for the full control effect; potency is read from the fitted curve at half-maximal effect.

SMILES	FLuc inh	PK Bst
[N-]=[N+]=NC[C@@H]1O[C@@H](n2cnc3c(N)ncnc32)[C@@H]2O[C@@H]21	1.7%[11.4 µM]	nt
C[C@]12CC[C@H]3c4ccc(O)cc4CC[C@@H]3[C@H]1CC[C@@H]2OC(=O)CCc1ccccc1	2.0%[11.4 µM]	nt
Cc1cccn2cc(-c3ccc(F)cc3)nc12	7.94µM*	nt
O=C(Nc1ccc2nc(-c3ccc(Br)o3)[nH]c2c1)c1ccco1	10µM*	10.3*
CCOC(=O)c1ccc(NCc2nc3ccccc3[nH]2)cc1	15.8µM*	nt
CCOC(=O)CS(=O)(=O)c1nc(-c2ccc(F)cc2)cc(C(F)(F)F)n1	-4.5%	5.46*
CCO[P@]1(=O)OC[C@@H]2O[C@H](n3cnc4c(N)ncnc43)[C@H](O)[C@@H]2O1	1.2%[11.4 µM]	nt
CCOC(=O)c1ccc(NC(=O)c2ccc(CN3CCOCC3)cc2)cc1	-6.1%	>57
CCC1=C(C[C@H]2NCCc3ccccc32)C[C@@H]2c3cc(OC)c(OC)cc3CCN2C1	1.2%[11.4 µM]	nt
N#Cc1c(-c2ccco2)cc(-c2ccc(F)cc2)nc1N	0.7%	4.68*
NC(=O)CSc1oc(-c2ccc(F)cc2)nc1S(=O)(=O)c1ccccc1	-8.0%	>57
Cc1ccc([C@@]2(C)CC/C(=N/N=C3\CC[C@](C)(c4ccc(C)c(C)c4)c4cc(C)c(C)cc43)c3cc(C)c(C)cc32)cc1C	1.6%[11.4 µM]	nt
Cc1cc(C(=O)Cn2nnc3ccccc3c2=O)c(C)n1Cc1cccs1	6.31µM*	5.69*
CC1(C)O[C@H]2C[C@@H]3[C@H]4CCC5=CC(=O)CC[C@@]5(C)[C@]4(F)[C@@H](O)C[C@@]3(C)[C@@]2(C(=O)CCl)O1	0.4%[25.5 µM]	nt
CCCOC(=O)CSc1nnc(-c2ccc(Cl)cc2Cl)o1	-8.5%	>57
O=C(COc1ccccc1)Nc1nc2ccccc2[nH]1	20µM*	nt
c1ccc(CSc2nnnn2-c2cccc3ccccc23)nc1	2.6%	7.36*
Cc1cccn2cc(CNc3ccccc3)nc12	-18.3%	>57
O=P(O)(O)O[C@@H]1O[C@H](CO)[C@@H](O)[C@H](O)[C@@H]1O	0.3%[11.4 µM]	nt
Cc1ccccc1-c1nnc(-c2ccc(Cl)cc2)o1	-19.0%	nt
O=C1C(=O)c2ccccc2C(O)=C1Cc1ccccc1	-1.2%[11.4 µM]	nt
CC(C)C(=O)Nc1cccc(-c2nc3ccccc3o2)c1	-1.2%	>57
CC(=NC1CCCC1)c1c(C)[nH]n(-c2nc3ccccc3s2)c1=O	12.6µM*	i
O=C1c2ccccc2-c2onc3ccc(NCc4ccco4)c1c23	-23.4%[25.5 µM]	5.26*
CCSC1=C(C#N)C2(CCCCC2)C(C#N)=C(N)N1	15.8µM*	i
SMILES	FLuc inh	PK Bst
CCOC(=O)CSc1nnc(-c2ccc(Cl)cc2Cl)o1	12.6µM*	nt
NNS(=O)(=O)c1cc(C(=O)O)cc(C(=O)O)c1	0.6%[11.4 µM]	nt
CC1Cc2ccccc2N1C(=O)c1ccc2c(c1)nnn2C (stereo not given)	2.6%	>57
O=C(NCCCn1ccnc1)c1cn(-c2ccccc2)nc1-c1ccc(F)cc1	12.6µM*	i
O=C(NCCO)c1ccc2[nH]c3c(c2c1)CCCC3	15.8µM*	nt
CCOC(=O)Cc1cc(=O)n(-c2nc3ccccc3s2)[nH]1	-4.8%	>57
CO/N=C(\C)CCN1CCc2nc(-c3ccccc3)c(-c3ccccc3)cc2C1	-1.3%[11.4 µM]	nt
Cc1cc(C(=O)CN2C(=O)CCC2=O)c(C)n1Cc1ccccc1	-2.8%	>57
Nc1nc(N)nc(CCCCc2nc(N)nc(N)n2)n1	4.0%[11.4 µM]	nt
Nc1ccc2oc(CCc3ccccc3)nc2c1	-27.7%	nt
CC(C)N1C(=O)CCC1C(=O)N1CCC(Cc2ccccc2)CC1 (stereo not given)	2.2%	nt
O=S(c1ccccc1)c1ccc2nnnn2n1 (stereo not given)	-4.9%	nt
O=C(NCCCn1ccnc1)c1cccnc1	0.1%[25.5 µM]	>25.6
O=C(Nc1cccc(-c2cn3cccnc3n2)c1)c1ccc2c(c1)OCO2	15.8µM*	nt
CCc1ccc(NC(=O)Nc2cccs2)cc1	3.98µM*	4.78*
N#Cc1ccccc1-c1ccc2ncnc(NCc3cccs3)c2c1	-0.5%[2.29 µM]	nt
NN(CC(=O)O)CC(=O)O	2.2%[11.4 µM]	nt
CCNc1nc(C)nc2c1oc1ccccc12	0.7%	>57
CSc1nc(C)cc(Nc2ccc(O)c(CN3CCCCC3)c2)n1	3.1%[11.4 µM]	nt
COc1ccccc1CNc1ncncc1-c1ccccc1OC	0.8%[2.29 µM]	nt
O=CN1CCN(C[C@H](O)CN2CCCCC2)CC1	0.4%[11.4 µM]	nt
CCOc1ccc(N2C(=O)c3cccnc3C2Nc2ccc(F)cc2)cc1 (stereo not given)	-0.5%	>57
S=C(c1ccc(-c2ccc(Cl)c(Cl)c2)o1)N1CCOCC1	7.94µM*	nt
O=C(Nc1ccc2nc(-c3ccc(Br)o3)[nH]c2c1)c1cccs1	12.6µM*	?
O=C(Nc1ccc(CN2CCCCC2)cc1)c1ccc2c(c1)OCO2	-20.4%	>57
SMILES	FLuc inh	PK Bst
O=C1C2=C(Nc3cc([N+](=O)[O-])ccc3N2)O[C@@H]1c1c[nH]c2ccc(COc3ccccc3)cc12	2.0%[11.4 µM]	nt
CCNc1nc(CC)nc2c1oc1ccccc12	-3.3%	4.99*
COc1cccc2sc(N3CCN(c4nc5ccccc5s4)CC3)nc12	1.3%	>57
CNC(=O)CCc1nc(-c2ccc(C(C)(C)C)cc2)no1	12.6µM*	?
O=P(O)(CCP(=O)(O)c1ccccc1)c1ccccc1	1.5%[11.4 µM]	nt
O=C(NCCc1csc(-c2cccnc2)n1)c1cccs1	-16.5%	nt
Nc1ccc(N(S(=O)(=O)c2ccccc2)S(=O)(=O)c2ccccc2)c(Cl)c1	1.5%[11.4 µM]	nt
CN(C)c1ccc(-c2nccc(NCCN3CCOCC3)n2)cc1	0.5%[2.29 µM]	nt
COCCN(CCOC)S(=O)(=O)c1ccc(C(=O)Nc2nc(C)c(C(C)=O)s2)cc1	-1.9%	>57
NC1=C(O)C(=O)[C@H](c2c[nH]c3ccc(OCc4ccccc4)cc23)O1	0.0%[11.4 µM]	nt
COc1cc2c(cc1OC)CN(C(=O)CC1CC3CCC1C3)CC2 (stereo not given)	12.6µM*	i
CNc1cc(-c2ccccc2C(F)(F)F)ncn1	-12.3%[2.29 µM]	nt
COc1ccc(N2CC(O)=C(c3nc4ccccc4s3)C2=N)c(OC)c1	-3.5%	>11.4
COc1cc(C(=O)Nc2cc(C)c(OCC(=O)N3CCOCC3)c(C)c2)cc(OC)c1OC	-0.8%	nt
Cn1c([N+](=O)[O-])cnc1CN1CCN(CCO)CC1	6.2%[11.4 µM]	nt
C/C(=N\O)c1ccc2[nH]ccc2c1	-8.4%[25.5 µM]	>25.6
O=C(Nc1cccc(Cl)c1)c1ccc2c(=O)n3c(nc2c1)CCCCC3	12.6µM*	?
COc1cccc(-c2noc(-c3cccs3)n2)c1	10µM*	?
Clc1ccccc1C(Nc1cnccn1)Nc1cnccn1	3.6%[11.4 µM]	nt
CCNC(=O)[C@@H]1O[C@@H](n2cnc3c(NCc4ccccc4)ncnc32)[C@@H](O)[C@H]1O	0.0%	nt
O=C(Nc1ccc2c(c1)OCCO2)c1ccc2nccnc2c1	10µM*	?
C[N+](C)(C)CC(=O)N/N=C\c1ccncc1	3.6%[11.4 µM]	nt
c1ccc(N2CCN(c3nc4cc5c(cc4s3)OCCO5)CC2)cc1	-20.2%	>57
CCCN1C(=O)c2ccc(C(=O)Nc3nccs3)cc2C1=O	12.6µM*	>57
CN(C)S(=O)(=O)c1cccc(C(=O)Nc2cc(Cl)ccc2O)c1	12.6µM*	i
SMILES	FLuc inh	PK Bst
C#CCN1C(C)=C(C(=O)OC)[C@@H](c2cccc([N+](=O)[O-])c2)C(C(=O)OCC)=C1C	-4.0%	nt
O=C(OCc1nc2ccccc2s1)c1cccs1	10µM*	nt
COc1cc(/C=C\C(=O)CC(=O)/C=C\c2ccc(O)c(OC)c2)ccc1O	-15.5%[11.4 µM]	nt
c1csc(-c2ncc3ccccn23)c1	-3.0%	nt
COc1ccc(C2CC(C(F)(F)F)n3nc(C(=O)Nc4ccc5c(c4)OCO5)cc3N2)cc1 (stereo not given)	-3.5%	nt
CC(=O)Nc1ccc2nc(-c3cccs3)[nH]c2c1	15.8µM*	nt
CCCCNN	1.7%[11.4 µM]	nt
COc1ccc(-c2noc(CCC(=O)Nc3cc(OC)ccc3OC)n2)cc1	-11.5%	>57
COCCNc1ncnc2c1cnn2Cc1ccc(Cl)cc1	0.4%	>57
